This excerpt belongs to a sample that is enriched for hits.
KDM5B inh: blocks human KDM5B histone demethylase activity | Potency, µM (titrated, usually from 57.7 µM), most hits filed as inhibitors | Q9UGL1 | KDM5B demethylase, FDH-coupled NADH fluorescence (FDH is formaldehyde dehydrogenase) | actives 2.6% (n = 220,000); active = well fitted inhibition curve with a large enough effect; note: nearly all actives have a fitted effect of over 70% in size
Target sequence (Q9UGL1 whole entry, looked up): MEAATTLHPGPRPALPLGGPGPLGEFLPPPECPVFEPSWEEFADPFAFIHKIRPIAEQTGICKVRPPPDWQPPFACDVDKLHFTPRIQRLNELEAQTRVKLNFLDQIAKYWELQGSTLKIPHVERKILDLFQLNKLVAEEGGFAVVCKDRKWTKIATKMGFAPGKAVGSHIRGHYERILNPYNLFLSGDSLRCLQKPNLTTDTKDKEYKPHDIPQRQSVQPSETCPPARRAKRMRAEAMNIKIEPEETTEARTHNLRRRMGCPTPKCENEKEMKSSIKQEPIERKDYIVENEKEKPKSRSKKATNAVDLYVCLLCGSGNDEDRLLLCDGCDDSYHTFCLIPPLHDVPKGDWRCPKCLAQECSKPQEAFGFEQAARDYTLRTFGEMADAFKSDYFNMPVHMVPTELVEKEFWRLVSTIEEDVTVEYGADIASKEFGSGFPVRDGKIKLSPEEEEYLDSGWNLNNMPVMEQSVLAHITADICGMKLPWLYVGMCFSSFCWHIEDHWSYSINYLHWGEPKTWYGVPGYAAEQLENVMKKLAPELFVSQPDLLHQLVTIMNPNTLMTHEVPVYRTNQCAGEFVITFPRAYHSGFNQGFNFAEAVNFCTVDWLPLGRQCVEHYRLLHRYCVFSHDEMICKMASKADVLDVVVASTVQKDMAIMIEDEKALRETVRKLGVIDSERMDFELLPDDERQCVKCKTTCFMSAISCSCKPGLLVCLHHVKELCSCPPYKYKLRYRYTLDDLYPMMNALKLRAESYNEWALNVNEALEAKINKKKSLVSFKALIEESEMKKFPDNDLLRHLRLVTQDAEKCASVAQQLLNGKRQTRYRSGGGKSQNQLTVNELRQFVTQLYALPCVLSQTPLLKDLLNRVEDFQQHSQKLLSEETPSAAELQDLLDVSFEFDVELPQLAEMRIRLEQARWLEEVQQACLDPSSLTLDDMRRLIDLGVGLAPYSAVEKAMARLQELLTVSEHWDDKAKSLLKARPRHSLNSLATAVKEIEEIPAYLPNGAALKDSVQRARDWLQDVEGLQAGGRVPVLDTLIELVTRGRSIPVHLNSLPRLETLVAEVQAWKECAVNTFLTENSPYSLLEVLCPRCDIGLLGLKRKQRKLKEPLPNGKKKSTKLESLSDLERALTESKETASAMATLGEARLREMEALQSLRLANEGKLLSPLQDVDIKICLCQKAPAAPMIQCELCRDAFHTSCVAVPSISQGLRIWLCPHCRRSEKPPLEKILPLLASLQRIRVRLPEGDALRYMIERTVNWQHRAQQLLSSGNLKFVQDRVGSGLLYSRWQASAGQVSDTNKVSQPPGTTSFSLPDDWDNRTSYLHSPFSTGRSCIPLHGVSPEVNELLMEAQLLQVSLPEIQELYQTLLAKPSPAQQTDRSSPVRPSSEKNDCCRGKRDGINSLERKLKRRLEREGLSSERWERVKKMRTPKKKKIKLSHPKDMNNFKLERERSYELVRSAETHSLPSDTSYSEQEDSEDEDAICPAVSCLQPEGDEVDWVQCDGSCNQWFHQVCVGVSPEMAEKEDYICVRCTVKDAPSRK
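qHTS format, multiple compound concentrations. Buffer 50 mM HEPES pH 7.5/0.01% Tween-20; 200 nM KDM5BΔAP final; 10 min compound preincubation; substrate-mix levels 12.5 µM peptide, 25 µM α-KG, 0.25 mM NAD⁺; 30 min RT; ΔRFU.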
Hits are given with their value; – = inactive.

SMILES	KDM5B inh
O=C(NCCOc1ccccc1)C1CN(c2ccc(Cl)cc2)C(=O)N1 (stereo not drawn)	–
Cc1cccc(NC(=O)CSc2nc3ccccc3c(=O)n2CCn2cc(Cl)cn2)c1C	–
C=CCNC(=O)C1CCCN(S(C)(=O)=O)CCC(=O)NCC1 (stereo not drawn)	–
COC(=O)c1ccc(COc2ccccc2C#N)cc1	–
Cc1ccc(C#N)c(N2CC[C@@]3(O)CCN(S(=O)(=O)N(C)C)C[C@H]3C2)n1	28µM
CN(C)c1cccc(Oc2nnnn2[C@H]2CO[C@H]3[C@@H]2OC[C@@H]3NC(=O)NCc2ccccc2)c1	–
COc1ccc(C=O)cc1OCc1ccc(F)cc1Cl	–
CC(C)(C)c1nc(C(=O)NCc2cccnc2)n2ccncc12	100µM
COCCN1Cc2nc(-c3ccc(OC)c(F)c3)ccc2OCC1=O	39.8µM
O=c1cc(CN2CCN(Cc3ccccc3)CC2)c2cc(O)c(-c3ccccc3)cc2o1	–
C/C(=N/N=C(c1ccccc1)c1ccccc1)c1cccnc1	–
O=C(NCCC(=O)N1CCN(c2ncccn2)CC1)c1ccc(F)cc1F	–
COc1cccc(-c2ccc3ncn(-c4ccc(F)cc4F)c(=O)c3n2)c1OC	–
Cc1noc(-c2ccn3c(CNC(=O)c4cccnc4)nnc3c2)n1	–
CCOC(=O)C1=C(C)N=C2SCC(=O)N2C1c1ccc(OC)cc1OC (stereo not drawn)	–
CC(C)n1cc2cc(C(=O)NCc3cccnc3)sc2c1	25µM
CCC(=O)NCC(=O)NC1CCN(S(=O)(=O)c2ccc(NC(C)=O)cc2)CC1	–
CC(c1cccc(Cl)c1)N(C)CCS(=O)(=O)CCC(N)=O (stereo not drawn)	–
COCCN1Cc2[nH]nc(-c3ccc(OC)c(F)c3)c2CC1=O	–
CS(=O)(=O)N1CCC(OC2CCN(C(=O)NCc3ccc(F)cc3)CC2)CC1	–
O=C1CSc2ccc(C(=O)OCc3cc(-c4ccc(Cl)cc4)no3)cc2N1	–
Cc1cc(Cl)nc(Cl)c1CCCl	–
O=C(NCC1CCOCC1)c1ccc(F)cc1	–
Cc1ccc2nc(C3CCCN(Cc4ccccc4)C3)[nH]c(=O)c2c1 (stereo not drawn)	–
Oc1ccccc1N1CCN(c2nc(-c3cccnc3)nc3ccccc23)CC1	–
SMILES	KDM5B inh
O=C(NCC1CCOCC1)Nc1ccc(F)cc1	–
Oc1ccccc1CN1CCOC[C@H]1c1ncc(-c2ccc(F)cc2F)[nH]1	–
Cc1ccc(-c2cc(C(=O)NCc3ccccc3Cl)c3ccccc3n2)cc1C	–
COCCC(=O)N1CCc2c(n(Cc3ccc(OC)cc3)n(Cc3ccccc3)c2=O)C1	–
COc1ccc(-c2csc(NC3CC3)n2)cc1OC	–
CC(C)Nc1cc(N2CCN(Cc3ccccc3F)C(CCO)C2)ncn1 (stereo not drawn)	–
COc1ccc(NC(=O)Nc2ccc(C)n(CC(=O)Nc3ccc(C)c(C)c3)c2=O)cc1	18µM
COc1ccccc1CNC(=O)C1(c2ccc(NC(C)=O)cc2)CCCCC1	–
Cc1ccc(NCC(=O)Nc2ccc(CC#N)cc2)c(F)c1	–
COc1cc(C(=O)OCc2ccccc2C#N)ccc1C	–
CCn1c(COc2ccc(Cl)cc2)nnc1SCc1cc(C)ccc1C	–
CCCCc1ccc(NN)c(I)c1	–
Cc1oc(-c2ccccc2)nc1CN1CCCC(C(=O)NCCc2noc(-c3ccccc3)n2)C1 (stereo not drawn)	–
Cc1nn2c(c1-c1ccccc1C(N)=O)N(C(=O)Cc1cccc(F)c1)CCC2	–
COc1ccc2[nH]c(=O)c(CCC(=O)NCCN3CCCCCC3)cc2c1	28µM
CC(C)=CC(=O)NC1CCCc2ccccc21 (stereo not drawn)	–
O=c1c2nc(OCc3ccccc3)ccc2ncn1Cc1ccccn1	–
CCCSc1nn(CCCN(C)C)c2nc3sc4c(c3c(=O)n12)CCCC4	–
CCc1nc2ccccc2c(C(=O)OCC(=O)NCCc2ccccc2)c1C	–
CCNC(=O)N1CCc2c(sc3ncnc(NCC)c23)C1	32µM
CNC(=O)CCn1ncc2cc(OCc3ccccc3-c3cccc(O)c3)ccc21	–
CC(C)=CCOc1ccc2c(-c3cc4ccccc4oc3=O)cc(=O)oc2c1	–
Cc1ccc(-c2nonc2NC(=O)c2ccccc2Br)cc1	–
COc1cccc(-c2cc(CNC(=O)C3COc4c(cccc4OC)C3)no2)c1 (stereo not drawn)	–
COc1cc(-n2cnnn2)cc(-n2ccnc2-c2cc3n(n2)CCNC3)c1	–
SMILES	KDM5B inh
Cc1cc(C(=O)NCCCOC(C)C)c2c(C3CCCN3)noc2n1 (stereo not drawn)	50µM
CC(C)(C)C1C/C(=C/c2cccs2)c2nc3ccccc3c(C(=O)O)c2C1 (stereo not drawn)	–
COc1ccc(-c2ccc(CN)cc2)cc1	–
CN1CCN(C(=O)C2(N(C)CCc3ccccc3)Cc3ccccc3C2)CC1	–
CC(=O)c1ccc(NC(=O)COc2ccccc2-c2nc(C(C)C)no2)cc1	–
Cc1ccc(C#N)c(N2CCCC(c3nccn3CC3CCC3)C2)n1 (stereo not drawn)	32µM
Cc1noc(-c2cccn3c(CNC(=O)c4ccccc4C)nnc23)n1	28µM
Cc1ccccc1C(=O)N1CCC(C(=O)Nc2ccc(C(C)C)cc2)CC1	–
Cc1ccc(C(=O)NCc2nnc3ccc(-c4ccc(Cl)cc4)nn23)s1	15.8µM
Cc1ccc(C(=O)C(C)C(=O)c2ccc(C)cc2)cc1	–
Cc1cccc(C)c1-c1cc(C(=O)N2CCC(C#N)CC2)c2cnn(C)c2n1	–
CCCN1CCN(CCCNC(=O)CCn2nc(-c3ccccc3)ccc2=O)CC1	–
O=C(N1CCCC1)N1CCN(c2ncnc3sccc23)CC(O)C1 (stereo not drawn)	–
Cc1ccc(S(=O)(=O)c2nnn3c2nc(NCCCOC(C)C)c2ccccc23)cc1	–
O=C(N[C@H]1CCN2C(=O)c3ccc(Cl)cc3NC(=O)[C@H]12)c1cccs1	–
Cc1ccc(SC(Sc2ccc(C)cc2)(C(=O)c2ccccc2)C(=O)c2ccccc2)cc1	–
COc1ccccc1CN1CCNc2cc(Nc3ccccc3)ncc2C1	–
O=C(NC1CC(c2nnc(CO)n2C2CC2)C1)c1ccc(F)cc1Cl (stereo not drawn)	–
Cc1cccc(OCC(=O)NC(C)C(=O)N2CCN(c3ccccn3)CC2)c1 (stereo not drawn)	35µM
CC(C)c1noc(-c2cccn3c(CNC(=O)c4ccco4)nnc23)n1	22µM
CCSc1nnc(-c2nn(C)c3c2CN(S(=O)(=O)c2ccc(C(C)=O)cc2)CC3)n1CC	–
Cc1c(C)n(Cc2ccccn2)c2ncnc(NCc3ccccn3)c12	–
COCCN1CCCCCC(O)c2cc(C(=O)N(C)Cc3cccnc3)ccc21 (stereo not drawn)	–
CN1CCOc2c(C(=O)NCc3cnn(C)c3)cc(-c3cccnc3)cc21	–
CC(C)NC(=O)c1nc(C(C)(C)C)c2cnccn12	126µM
SMILES	KDM5B inh
O=C(Nc1cccc(F)c1)C1=NO[C@@H]2CN(c3ccccn3)C[C@H]12	–
CC(=O)Nc1ccc(NC(=O)c2cccc3c2ccn3C)cc1	–
CCc1c(C)cc(C(=O)N[C@H]2CCOC[C@H]2C2CCOCC2)c(=O)n1C	25µM
COC(=O)c1sccc1S(=O)(=O)NC(C)C1CCCO1 (stereo not drawn)	–
CNC(=O)c1cc(-c2ccccc2OC)cc2c1OCCN2Cc1cccnc1	28.2µM
COc1ccc(C(=O)NC2CCCN(c3nc4ncccc4o3)C2)cc1 (stereo not drawn)	–
O=C(O)c1ccc(-c2cccnc2)cc1	–
O=C(NCc1ccc(F)cc1)c1cccc(S(=O)(=O)Nc2ccc3c(c2)OCO3)c1	–
